Bioassay records: PubChem, several laboratories
Compounds with a hit are over-represented: about 2.9% of the library has one in this group of screens.
GAA850 FXN act: FXN promoter activators, primary screen, cell-based, luciferase luminescence, HEK293 lucGAA850. HEK293 lucGAA850 FXN promoter luciferase reporter, 24 h; percent of 10 µM SAHA response. activation, % at 6 µM. actives 0.56% (n = 360,000). AID 540364, 2011;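 active means activation above the average of all compounds screened plus 3 SD, cutoff fixed separately per campaign, cut at about 7.5% in these data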
SMARCA2 act: SMARCA2 (BRM) function activators, primary screen, cell-based, luminescence, high throughput | MG213 cells, MMTV-luciferase reporter, dexamethasone, overnight | activation, % at 9.1 µM | actives 1% (n = 370,000); in the data active means activation above about 7.8%
proKLK7 act: proKLK7 zymogen activators, primary screen, biochemical, fluorescence intensity | Kallikrein-7 (Homo sapiens), P49862 | purified proKLK7, EDANS-DABCYL substrate fluorescence; 100% is mature enzyme control, 0% vehicle | activation, % at 7 µM | actives 0.9% (n = 370,000);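 active means activation above the mean of all tested compounds plus 3 SD, computed per campaign excluding outliers beyond control limits, cut at about 13% in these data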
FAS-TE inh: FAS thioesterase domain inhibitors, primary screen, biochemical, fluorescence intensity, uHTS; recombinant FAS-TE, OMFH fluorogenic substrate, fluorescence endpoint; inhibition, % at 15 µM; actives 0.67% (n = 360,000); AID 602261, 2012;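 active means compounds whose normalised, plate-corrected inhibition of enzyme fluorescence in the single-dose primary screen is 50% or more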
Target sequence (P49327 whole entry, looked up, the tested form may be a part): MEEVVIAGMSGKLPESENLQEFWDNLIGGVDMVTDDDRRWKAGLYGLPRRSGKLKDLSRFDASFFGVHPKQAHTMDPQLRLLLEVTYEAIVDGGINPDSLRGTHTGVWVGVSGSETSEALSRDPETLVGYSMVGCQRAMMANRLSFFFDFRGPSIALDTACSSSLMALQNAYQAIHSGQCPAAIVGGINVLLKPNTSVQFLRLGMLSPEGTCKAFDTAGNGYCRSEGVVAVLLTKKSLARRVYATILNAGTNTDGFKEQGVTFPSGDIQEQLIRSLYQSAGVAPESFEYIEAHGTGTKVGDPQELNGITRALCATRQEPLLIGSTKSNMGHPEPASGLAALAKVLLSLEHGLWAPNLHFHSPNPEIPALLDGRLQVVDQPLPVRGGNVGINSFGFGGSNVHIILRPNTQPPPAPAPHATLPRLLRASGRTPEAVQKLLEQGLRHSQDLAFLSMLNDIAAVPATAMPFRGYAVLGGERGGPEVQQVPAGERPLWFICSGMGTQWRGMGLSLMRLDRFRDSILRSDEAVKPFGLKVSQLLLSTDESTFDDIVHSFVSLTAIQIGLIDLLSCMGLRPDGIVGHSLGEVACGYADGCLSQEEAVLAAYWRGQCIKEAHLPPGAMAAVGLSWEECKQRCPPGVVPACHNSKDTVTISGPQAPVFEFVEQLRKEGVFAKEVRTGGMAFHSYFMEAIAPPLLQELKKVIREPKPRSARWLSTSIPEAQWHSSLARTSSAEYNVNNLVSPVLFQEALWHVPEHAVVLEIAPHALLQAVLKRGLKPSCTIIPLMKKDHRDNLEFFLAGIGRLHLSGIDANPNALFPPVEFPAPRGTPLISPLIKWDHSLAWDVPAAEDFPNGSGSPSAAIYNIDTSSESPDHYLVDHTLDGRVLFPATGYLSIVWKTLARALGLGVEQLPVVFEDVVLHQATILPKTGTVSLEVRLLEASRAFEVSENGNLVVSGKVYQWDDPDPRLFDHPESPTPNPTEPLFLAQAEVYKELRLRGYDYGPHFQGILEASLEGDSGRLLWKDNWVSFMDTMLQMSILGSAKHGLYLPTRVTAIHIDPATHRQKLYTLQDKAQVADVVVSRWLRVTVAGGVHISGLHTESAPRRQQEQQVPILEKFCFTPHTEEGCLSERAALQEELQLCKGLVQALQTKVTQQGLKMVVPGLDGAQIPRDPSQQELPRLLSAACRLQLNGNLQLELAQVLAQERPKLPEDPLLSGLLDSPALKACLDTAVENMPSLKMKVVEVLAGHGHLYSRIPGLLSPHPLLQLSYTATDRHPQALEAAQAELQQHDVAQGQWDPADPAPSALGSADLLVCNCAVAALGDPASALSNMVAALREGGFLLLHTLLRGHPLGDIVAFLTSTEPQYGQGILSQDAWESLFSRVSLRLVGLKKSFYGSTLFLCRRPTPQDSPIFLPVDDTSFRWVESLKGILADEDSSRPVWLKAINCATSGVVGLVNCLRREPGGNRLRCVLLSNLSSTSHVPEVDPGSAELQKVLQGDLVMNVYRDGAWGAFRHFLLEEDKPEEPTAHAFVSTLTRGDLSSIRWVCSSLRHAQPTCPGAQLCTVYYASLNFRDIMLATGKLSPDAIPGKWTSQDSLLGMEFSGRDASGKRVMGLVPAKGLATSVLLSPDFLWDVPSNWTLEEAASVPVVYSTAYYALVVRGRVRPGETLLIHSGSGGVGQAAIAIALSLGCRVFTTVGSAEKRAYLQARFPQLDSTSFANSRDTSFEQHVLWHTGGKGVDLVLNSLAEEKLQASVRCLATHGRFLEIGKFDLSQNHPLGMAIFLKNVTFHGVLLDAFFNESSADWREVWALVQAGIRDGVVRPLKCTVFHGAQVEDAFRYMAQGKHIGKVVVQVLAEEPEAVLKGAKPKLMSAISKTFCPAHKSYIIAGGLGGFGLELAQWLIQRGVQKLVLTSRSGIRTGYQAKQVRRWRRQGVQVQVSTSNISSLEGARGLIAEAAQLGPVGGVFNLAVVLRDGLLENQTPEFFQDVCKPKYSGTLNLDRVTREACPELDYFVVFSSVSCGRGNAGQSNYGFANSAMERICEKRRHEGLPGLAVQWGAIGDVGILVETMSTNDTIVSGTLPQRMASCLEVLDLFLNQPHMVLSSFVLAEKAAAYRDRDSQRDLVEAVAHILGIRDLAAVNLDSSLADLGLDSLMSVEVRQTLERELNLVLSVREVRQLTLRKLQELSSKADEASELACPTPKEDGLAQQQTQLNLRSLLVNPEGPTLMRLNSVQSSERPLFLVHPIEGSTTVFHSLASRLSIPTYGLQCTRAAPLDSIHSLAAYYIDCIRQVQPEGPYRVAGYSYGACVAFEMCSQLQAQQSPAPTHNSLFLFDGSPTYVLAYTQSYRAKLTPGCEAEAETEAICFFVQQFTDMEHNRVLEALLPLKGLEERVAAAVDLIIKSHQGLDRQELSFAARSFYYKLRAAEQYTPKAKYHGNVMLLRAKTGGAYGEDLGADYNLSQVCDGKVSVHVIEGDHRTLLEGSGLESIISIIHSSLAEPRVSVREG
GAA30 counter: GAA30 FXN promoter activators, confirmation, counter-screen for GAA850 frataxin promoter activator project, cell-based, luminescence, HEK293, lucGAA30, triplicate; activation, % at 6 µM; shares compounds with GAA850 FXN act; actives 66% (n = 1,900); HEK293 lucGAA30 FXN promoter luciferase, 24 h; DMSO = 0%, 5 µM ipriflavone = 100%;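 active means mean activation above the mean of solvent-only control wells plus 3 SD, cut at about 22% in these data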;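 further: counterscreen of GAA850 promoter hits where activity marks nonselective or luminescence artifacts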
GAA850 confirm: FXN GAA850 promoter activators in reporter cells, confirmation, cell-based, luminescence, HEK293 lucGAA850, triplicate | actives 86% (n = 1,900) | HEK293 lucGAA850 FXN promoter luciferase reporter, 24 h; 100% = activation by SAHA | AID 588351, 2011 | shares compounds with GAA850 FXN act | activation, % at 6 µM;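 active means mean activation above a set limit taken from the primary screen, cut at about 8% in these data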
A number is an active result.

Results for COC(=O)c1ccc(NC(=O)CSC2=NCCN2)cc1 ?
GAA850 FXN act: 10.0; SMARCA2 act: inactive; proKLK7 act: inactive; FAS-TE inh: inactive; GAA30 counter: 34.3; GAA850 confirm: 16.2

How did COc1ccc(-c2cc(C(F)(F)F)nc(S(=O)(=O)CCCC(=O)Nc3cccnc3Cl)n2)cc1OC do in these assays?
GAA850 FXN act: 8.7; SMARCA2 act: inactive; proKLK7 act: inactive; FAS-TE inh: inactive; GAA30 counter: 54; GAA850 confirm: 52

What do the screens show for `Cc1c(C(=O)Nc2cccnc2Cl)oc2ccccc12`?
GAA850 FXN act: 7.8; SMARCA2 act: inactive; proKLK7 act: inactive; FAS-TE inh: inactive; GAA30 counter: 128; GAA850 confirm: 42

Results for COc1ccccc1N1CCN(CC(=O)N2CCCC2)CC1 ?
GAA850 FXN act: inactive; SMARCA2 act: inactive; proKLK7 act: inactive; FAS-TE inh: inactive

What do the screens show for `CC(C)Oc1ccc(C(=O)Nc2cc(S(=O)(=O)N3CCOCC3)ccc2N2CCOCC2)cc1`?
GAA850 FXN act: inactive; SMARCA2 act: inactive; proKLK7 act: inactive; FAS-TE inh: inactive

Results for CCN1C(=O)c2cccc3c(S(=O)(=O)Nc4ccccn4)ccc1c23 ?
GAA850 FXN act: inactive; SMARCA2 act: inactive; proKLK7 act: 19; FAS-TE inh: inactive

What do the screens show for `COc1cccc(/C=C/C(=O)c2ccc3c(c2)OCCO3)c1OC`?
GAA850 FXN act: 7.9; SMARCA2 act: inactive; proKLK7 act: inactive; FAS-TE inh: inactive; GAA30 counter: 97.6; GAA850 confirm: 39.4

How did O=C(c1cc2c(c(-c3cccc(-c4ccc(F)cc4)c3)n1)[C@H](CCO)N(C(=O)c1ccc3c(c1)OCO3)C2)N1CCOCC1 do in these assays?
SMARCA2 act: inactive; proKLK7 act: inactive; FAS-TE inh: inactive

Results for OC1(C#Cc2c(-c3ccsc3)oc3ccc(N4CCOCC4)cc23)CCCCC1 ?
GAA850 FXN act: inactive; SMARCA2 act: inactive; proKLK7 act: inactive; FAS-TE inh: inactive

How did CCOc1ccc(CN2CCN(C(=O)c3cccc4ccccc34)CC2)cc1 do in these assays?
GAA850 FXN act: inactive; SMARCA2 act: inactive; proKLK7 act: inactive; FAS-TE inh: inactive

What do the screens show for `COc1ccc(O)c(/C=N/Nc2nc(Nc3ccccc3)nc(-n3nc(C)cc3C)n2)c1`?
GAA850 FXN act: 8.7; SMARCA2 act: inactive; proKLK7 act: inactive; FAS-TE inh: inactive; GAA30 counter: inactive; GAA850 confirm: 16

How did CC(C)c1ccc(NC(=O)c2cccc(Br)c2)cc1 do in these assays?
GAA850 FXN act: 8.2; SMARCA2 act: inactive; proKLK7 act: inactive; FAS-TE inh: inactive; GAA30 counter: 110; GAA850 confirm: 49

Results for O=C(C#Cc1ccccc1)c1ccco1 ?
GAA850 FXN act: 12; SMARCA2 act: inactive; proKLK7 act: inactive; FAS-TE inh: inactive; GAA30 counter: inactive; GAA850 confirm: inactive

What do the screens show for `O=C(N/N=C/c1ccccn1)c1ccc(Cl)c(Cl)c1`?
GAA850 FXN act: 9.1; SMARCA2 act: inactive; proKLK7 act: inactive; FAS-TE inh: inactive; GAA30 counter: inactive; GAA850 confirm: inactive

What do the screens show for `Cn1c(=O)cc(SCC(=O)NCCC2=CCCCC2)c2ccccc21`?
GAA850 FXN act: inactive; SMARCA2 act: inactive; proKLK7 act: inactive; FAS-TE inh: inactive

How did CC(=O)c1ccc(NC(=O)CSc2nc(N)c3cc4c(nc3n2)CCCC4)cc1 do in these assays?
GAA850 FXN act: 7.7; SMARCA2 act: inactive; proKLK7 act: inactive; FAS-TE inh: inactive; GAA30 counter: 101; GAA850 confirm: 27

What do the screens show for `C=CCNC(=S)N(C)[C@H]1C[C@H]2c3[nH]c4cccc(-c5cccc(F)c5)c4c3CCN2C(=O)[C@H]1[C@H](C)O`?
SMARCA2 act: inactive; proKLK7 act: inactive

How did Clc1nc2sccn2c1/C=N/n1cnc2ccccc21 do in these assays?
GAA850 FXN act: 9.1; SMARCA2 act: inactive; proKLK7 act: inactive; FAS-TE inh: inactive; GAA30 counter: 82; GAA850 confirm: 32

What do the screens show for `COc1ccccc1CC(=O)NNC(=O)c1cccs1`?
GAA850 FXN act: inactive; SMARCA2 act: inactive; proKLK7 act: inactive; FAS-TE inh: inactive

Results for Cc1c(C(=O)Nc2ccccc2)csc1-c1ccccc1 ?
GAA850 FXN act: 8.5; SMARCA2 act: inactive; proKLK7 act: inactive; FAS-TE inh: inactive; GAA30 counter: 112.5; GAA850 confirm: 28.6

What do the screens show for `Cc1onc(-c2ccccc2)c1C(N)=O`?
GAA850 FXN act: inactive; SMARCA2 act: inactive; proKLK7 act: inactive; FAS-TE inh: inactive

How did Cc1ccc(OCc2ccc([N+](=O)[O-])cc2)c([N+](=O)[O-])n1 do in these assays?
GAA850 FXN act: 8.4; SMARCA2 act: inactive; proKLK7 act: inactive; FAS-TE inh: inactive; GAA30 counter: 117; GAA850 confirm: 34

What do the screens show for `COc1ccc(C2(CNC(=O)/C=C\c3ccco3)CCCC2)cc1OC`?
GAA850 FXN act: inactive; SMARCA2 act: inactive; proKLK7 act: inactive; FAS-TE inh: inactive

Results for O=C(N/N=C/c1ccccc1)NC1CCCCC1 ?
GAA850 FXN act: 8.6; SMARCA2 act: inactive; proKLK7 act: inactive; FAS-TE inh: inactive; GAA30 counter: 62; GAA850 confirm: 20

How did O=C(O)c1ccc(N/N=C/c2ccnc3ccccc23)cc1 do in these assays?
GAA850 FXN act: 9.3; SMARCA2 act: inactive; proKLK7 act: inactive; FAS-TE inh: inactive; GAA30 counter: 93; GAA850 confirm: 32

Results for NNC(=O)C1=NOC2COC3(CCN(c4ncccn4)CC3)OCC12 (stereo unspecified) ?
GAA850 FXN act: inactive; SMARCA2 act: inactive; proKLK7 act: inactive; FAS-TE inh: inactive

How did S=C(Nc1ccc(Cl)cc1)c1nc2ccccc2[nH]1 do in these assays?
GAA850 FXN act: 7.8; SMARCA2 act: inactive; proKLK7 act: inactive; FAS-TE inh: inactive; GAA30 counter: 113; GAA850 confirm: 33

How did CCOC(=O)C1=C(C)C(c2ccc(OC)cc2)NC(=O)N1 (stereo unspecified) do in these assays?
GAA850 FXN act: inactive; SMARCA2 act: inactive; proKLK7 act: inactive; FAS-TE inh: inactive

What do the screens show for `O=C(O)c1ccc(-c2noc(-c3cccc(C(F)(F)F)c3)n2)cc1`?
GAA850 FXN act: inactive; SMARCA2 act: inactive; proKLK7 act: inactive; FAS-TE inh: inactive

How did O=CNCCc1nc2ccccc2n1CCc1ccccc1 do in these assays?
GAA850 FXN act: inactive; SMARCA2 act: inactive; proKLK7 act: inactive; FAS-TE inh: inactive

Results for Cc1cc(Br)cc(C)c1OCC(=O)NNC(=O)c1cccs1 ?
GAA850 FXN act: inactive; SMARCA2 act: inactive; proKLK7 act: inactive; FAS-TE inh: inactive

What do the screens show for `O=C(/C=C/C=C/c1ccccc1)c1ccco1`?
GAA850 FXN act: 9.5; SMARCA2 act: inactive; proKLK7 act: inactive; FAS-TE inh: inactive; GAA30 counter: 106; GAA850 confirm: 44
